Reference: ChEMBL document CHEMBL1961873, “Compounds: GSK PKIS; Assays: Nanosyn kinase panel” (2012)

Tests used:
[1] = target: Sphingosine kinase 1 (Homo sapiens) (UniProt Q9NYA1); details: at 1 µM;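 further: mean SPHK1 inhibition value reported from the GSK PKIS kinase panel screen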
[2] = target: T1, Sphingosine kinase 2 (Homo sapiens) (UniProt Q9NRA0); details: at 0.1 µM
T1 sequence (whole entry): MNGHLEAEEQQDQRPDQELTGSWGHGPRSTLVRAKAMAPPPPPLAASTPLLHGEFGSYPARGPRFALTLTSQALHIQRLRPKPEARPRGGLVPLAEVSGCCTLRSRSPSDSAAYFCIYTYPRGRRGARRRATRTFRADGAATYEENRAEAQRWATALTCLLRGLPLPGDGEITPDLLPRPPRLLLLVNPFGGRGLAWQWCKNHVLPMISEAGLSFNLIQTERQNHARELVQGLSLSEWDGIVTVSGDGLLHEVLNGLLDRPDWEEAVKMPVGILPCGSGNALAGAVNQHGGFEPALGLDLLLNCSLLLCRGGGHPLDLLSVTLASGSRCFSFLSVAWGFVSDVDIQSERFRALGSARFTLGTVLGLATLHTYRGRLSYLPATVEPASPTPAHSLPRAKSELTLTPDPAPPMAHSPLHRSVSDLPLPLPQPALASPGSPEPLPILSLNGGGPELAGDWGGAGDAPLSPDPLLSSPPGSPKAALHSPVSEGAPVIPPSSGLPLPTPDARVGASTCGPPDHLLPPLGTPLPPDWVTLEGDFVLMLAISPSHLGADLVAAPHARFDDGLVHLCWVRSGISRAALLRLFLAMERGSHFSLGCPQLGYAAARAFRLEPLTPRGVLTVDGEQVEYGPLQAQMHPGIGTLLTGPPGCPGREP

[3] = target: T1, Sphingosine kinase 2 (Homo sapiens); details: at 1 µM
[4] = target: Casein kinase II subunit alpha (Homo sapiens) (UniProt P68400); details: at 0.1 µM
Chain of Casein kinase II subunit alpha (Homo sapiens) (P68400 whole entry, looked up): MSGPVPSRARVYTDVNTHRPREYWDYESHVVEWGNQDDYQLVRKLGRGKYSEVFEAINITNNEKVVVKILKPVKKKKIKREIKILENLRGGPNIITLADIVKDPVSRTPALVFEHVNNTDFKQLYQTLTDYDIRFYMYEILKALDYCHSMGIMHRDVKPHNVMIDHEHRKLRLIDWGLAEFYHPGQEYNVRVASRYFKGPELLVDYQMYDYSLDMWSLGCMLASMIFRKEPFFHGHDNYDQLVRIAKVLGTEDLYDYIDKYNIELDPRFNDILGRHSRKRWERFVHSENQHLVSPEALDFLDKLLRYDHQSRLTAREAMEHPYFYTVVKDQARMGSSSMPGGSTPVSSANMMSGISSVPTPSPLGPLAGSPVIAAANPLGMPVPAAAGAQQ

[5] = target: Casein kinase II subunit alpha (Homo sapiens) (UniProt P68400); details: at 1 µM
[6] = target: T2, Inhibitor of nuclear factor kappa-B kinase subunit alpha (Homo sapiens) (UniProt O15111); details: at 0.1 µM
T2 sequence (whole entry): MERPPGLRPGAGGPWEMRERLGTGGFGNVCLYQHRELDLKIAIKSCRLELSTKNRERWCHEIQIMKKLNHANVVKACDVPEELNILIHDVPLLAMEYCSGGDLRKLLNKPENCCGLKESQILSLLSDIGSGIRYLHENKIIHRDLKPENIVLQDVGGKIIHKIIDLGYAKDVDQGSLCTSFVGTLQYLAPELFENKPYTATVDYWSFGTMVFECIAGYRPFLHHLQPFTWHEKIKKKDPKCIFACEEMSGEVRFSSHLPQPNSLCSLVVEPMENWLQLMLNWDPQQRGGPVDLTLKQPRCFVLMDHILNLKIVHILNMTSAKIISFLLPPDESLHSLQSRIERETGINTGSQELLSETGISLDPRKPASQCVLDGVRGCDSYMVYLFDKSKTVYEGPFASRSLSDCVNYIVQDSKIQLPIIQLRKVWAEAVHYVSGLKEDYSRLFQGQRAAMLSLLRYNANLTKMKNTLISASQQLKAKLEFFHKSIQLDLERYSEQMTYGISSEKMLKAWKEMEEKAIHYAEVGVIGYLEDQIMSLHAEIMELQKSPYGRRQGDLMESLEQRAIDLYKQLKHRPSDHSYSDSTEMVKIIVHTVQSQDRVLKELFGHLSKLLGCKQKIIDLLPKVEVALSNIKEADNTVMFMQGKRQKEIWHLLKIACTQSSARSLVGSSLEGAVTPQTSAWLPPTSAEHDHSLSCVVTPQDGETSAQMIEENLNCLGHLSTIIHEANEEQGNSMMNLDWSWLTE

[7] = target: T2, Inhibitor of nuclear factor kappa-B kinase subunit alpha (Homo sapiens); details: at 1 µM
[8] = target: T3, Inhibitor of nuclear factor kappa-B kinase subunit beta (Homo sapiens) (UniProt O14920); details: at 0.1 µM
T3 sequence (whole entry): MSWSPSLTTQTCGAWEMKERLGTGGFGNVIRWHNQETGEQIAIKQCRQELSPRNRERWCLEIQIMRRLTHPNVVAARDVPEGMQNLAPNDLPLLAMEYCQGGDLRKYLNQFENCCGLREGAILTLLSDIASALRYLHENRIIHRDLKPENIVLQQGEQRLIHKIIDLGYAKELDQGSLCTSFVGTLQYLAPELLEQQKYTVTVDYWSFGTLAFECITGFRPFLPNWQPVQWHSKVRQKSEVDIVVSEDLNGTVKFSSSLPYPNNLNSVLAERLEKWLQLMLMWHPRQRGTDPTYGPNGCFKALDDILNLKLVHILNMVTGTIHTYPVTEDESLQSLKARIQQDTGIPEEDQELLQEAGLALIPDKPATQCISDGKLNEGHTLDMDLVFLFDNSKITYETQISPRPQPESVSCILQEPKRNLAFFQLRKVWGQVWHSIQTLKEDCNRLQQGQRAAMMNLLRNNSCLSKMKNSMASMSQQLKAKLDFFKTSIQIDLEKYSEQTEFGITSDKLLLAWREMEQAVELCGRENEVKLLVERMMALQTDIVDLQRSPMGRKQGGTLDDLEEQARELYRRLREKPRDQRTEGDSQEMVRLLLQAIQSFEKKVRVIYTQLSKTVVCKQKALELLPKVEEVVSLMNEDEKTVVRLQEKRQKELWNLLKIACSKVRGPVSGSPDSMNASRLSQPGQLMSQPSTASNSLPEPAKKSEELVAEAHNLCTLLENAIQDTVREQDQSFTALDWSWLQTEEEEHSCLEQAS

[9] = target: T3, Inhibitor of nuclear factor kappa-B kinase subunit beta (Homo sapiens); details: at 1 µM
[10] = target: T4, Inhibitor of nuclear factor kappa-B kinase subunit epsilon (Homo sapiens) (UniProt Q14164); details: at 0.1 µM
T4 sequence (whole entry): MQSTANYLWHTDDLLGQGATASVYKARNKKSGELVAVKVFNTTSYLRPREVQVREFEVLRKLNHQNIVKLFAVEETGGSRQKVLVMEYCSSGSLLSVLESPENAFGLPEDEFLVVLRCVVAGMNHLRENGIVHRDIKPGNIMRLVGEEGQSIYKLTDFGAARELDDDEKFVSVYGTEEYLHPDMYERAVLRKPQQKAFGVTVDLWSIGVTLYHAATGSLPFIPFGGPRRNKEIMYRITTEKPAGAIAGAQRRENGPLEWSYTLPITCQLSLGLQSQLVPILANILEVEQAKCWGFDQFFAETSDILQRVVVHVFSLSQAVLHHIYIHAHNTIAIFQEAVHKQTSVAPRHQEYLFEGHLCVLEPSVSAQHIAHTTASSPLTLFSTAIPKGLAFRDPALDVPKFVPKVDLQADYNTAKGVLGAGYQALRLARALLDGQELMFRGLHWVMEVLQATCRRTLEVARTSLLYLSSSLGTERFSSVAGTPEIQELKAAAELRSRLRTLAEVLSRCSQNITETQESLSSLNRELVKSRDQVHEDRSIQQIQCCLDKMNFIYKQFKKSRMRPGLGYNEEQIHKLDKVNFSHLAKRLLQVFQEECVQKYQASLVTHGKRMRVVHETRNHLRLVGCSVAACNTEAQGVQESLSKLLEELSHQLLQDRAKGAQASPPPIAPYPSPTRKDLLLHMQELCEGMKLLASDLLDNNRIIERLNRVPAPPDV

[11] = target: T4, Inhibitor of nuclear factor kappa-B kinase subunit epsilon (Homo sapiens); details: at 1 µM
[12] = target: T5, Serine/threonine-protein kinase Nek1 (Homo sapiens) (UniProt Q96PY6); details: at 0.1 µM
T5 sequence (whole entry): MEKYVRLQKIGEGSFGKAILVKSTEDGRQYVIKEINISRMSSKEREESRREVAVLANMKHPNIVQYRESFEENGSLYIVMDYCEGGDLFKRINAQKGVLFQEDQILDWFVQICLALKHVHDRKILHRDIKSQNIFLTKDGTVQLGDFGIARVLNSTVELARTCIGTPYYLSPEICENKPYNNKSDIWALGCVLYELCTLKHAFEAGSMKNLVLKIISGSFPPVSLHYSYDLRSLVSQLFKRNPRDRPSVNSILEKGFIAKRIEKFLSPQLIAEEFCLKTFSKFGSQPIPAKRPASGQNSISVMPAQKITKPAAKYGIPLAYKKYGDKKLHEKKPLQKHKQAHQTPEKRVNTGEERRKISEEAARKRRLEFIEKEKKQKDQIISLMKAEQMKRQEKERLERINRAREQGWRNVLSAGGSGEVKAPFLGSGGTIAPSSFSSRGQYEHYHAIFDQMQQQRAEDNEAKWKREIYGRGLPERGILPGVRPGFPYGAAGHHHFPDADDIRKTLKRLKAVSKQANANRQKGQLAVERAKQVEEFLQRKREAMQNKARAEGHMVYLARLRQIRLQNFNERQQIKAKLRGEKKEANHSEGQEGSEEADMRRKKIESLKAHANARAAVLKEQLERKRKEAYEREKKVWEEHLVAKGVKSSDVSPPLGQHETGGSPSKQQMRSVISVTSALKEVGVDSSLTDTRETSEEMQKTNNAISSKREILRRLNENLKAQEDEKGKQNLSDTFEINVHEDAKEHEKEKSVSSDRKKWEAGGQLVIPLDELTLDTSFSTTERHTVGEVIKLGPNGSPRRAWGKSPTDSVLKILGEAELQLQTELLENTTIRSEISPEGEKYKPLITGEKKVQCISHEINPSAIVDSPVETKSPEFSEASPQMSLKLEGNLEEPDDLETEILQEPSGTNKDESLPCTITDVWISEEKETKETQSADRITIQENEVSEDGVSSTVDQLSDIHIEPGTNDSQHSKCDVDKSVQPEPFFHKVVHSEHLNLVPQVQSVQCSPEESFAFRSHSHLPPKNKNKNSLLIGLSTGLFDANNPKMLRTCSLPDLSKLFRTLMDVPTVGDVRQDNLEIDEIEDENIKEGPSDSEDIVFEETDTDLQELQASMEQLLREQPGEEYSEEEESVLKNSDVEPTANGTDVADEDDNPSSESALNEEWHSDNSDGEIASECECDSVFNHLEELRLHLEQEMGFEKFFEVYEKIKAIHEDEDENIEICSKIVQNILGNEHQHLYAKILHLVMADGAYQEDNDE

[13] = target: T5, Serine/threonine-protein kinase Nek1 (Homo sapiens); details: at 1 µM
[14] = target: T6, Serine/threonine-protein kinase Nek2 (Homo sapiens) (UniProt P51955); details: at 0.1 µM
T6 sequence (whole entry): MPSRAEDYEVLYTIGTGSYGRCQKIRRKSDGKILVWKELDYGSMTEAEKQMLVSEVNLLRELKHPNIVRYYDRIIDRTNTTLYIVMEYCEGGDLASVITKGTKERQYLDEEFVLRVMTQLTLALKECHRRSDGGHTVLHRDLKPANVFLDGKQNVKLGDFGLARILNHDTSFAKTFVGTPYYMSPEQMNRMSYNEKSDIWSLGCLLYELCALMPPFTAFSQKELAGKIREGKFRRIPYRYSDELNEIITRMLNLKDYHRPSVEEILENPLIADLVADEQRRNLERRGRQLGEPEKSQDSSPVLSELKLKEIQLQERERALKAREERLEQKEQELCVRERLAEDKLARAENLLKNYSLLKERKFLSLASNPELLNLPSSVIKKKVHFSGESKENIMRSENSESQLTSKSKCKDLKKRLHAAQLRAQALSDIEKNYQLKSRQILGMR

[15] = target: T6, Serine/threonine-protein kinase Nek2 (Homo sapiens); details: at 1 µM
[16] = target: Serine/threonine-protein kinase Nek6 (Homo sapiens) (UniProt Q9HC98); details: at 0.1 µM
Chain of Serine/threonine-protein kinase Nek6 (Homo sapiens) (Q9HC98 whole entry): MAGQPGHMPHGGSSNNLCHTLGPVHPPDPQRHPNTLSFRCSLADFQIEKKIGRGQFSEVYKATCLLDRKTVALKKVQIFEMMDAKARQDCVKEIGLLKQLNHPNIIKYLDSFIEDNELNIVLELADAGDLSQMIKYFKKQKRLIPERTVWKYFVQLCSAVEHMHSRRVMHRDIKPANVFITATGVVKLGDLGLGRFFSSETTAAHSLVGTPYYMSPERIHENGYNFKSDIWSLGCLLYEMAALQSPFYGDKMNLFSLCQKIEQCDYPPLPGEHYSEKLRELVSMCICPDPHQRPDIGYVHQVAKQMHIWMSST

[17] = target: Serine/threonine-protein kinase Nek6 (Homo sapiens) (UniProt Q9HC98); details: at 1 µM
[18] = target: Serine/threonine-protein kinase Nek7 (Homo sapiens) (UniProt Q8TDX7); details: at 0.1 µM
Chain of Serine/threonine-protein kinase Nek7 (Homo sapiens) (Q8TDX7 whole entry, looked up): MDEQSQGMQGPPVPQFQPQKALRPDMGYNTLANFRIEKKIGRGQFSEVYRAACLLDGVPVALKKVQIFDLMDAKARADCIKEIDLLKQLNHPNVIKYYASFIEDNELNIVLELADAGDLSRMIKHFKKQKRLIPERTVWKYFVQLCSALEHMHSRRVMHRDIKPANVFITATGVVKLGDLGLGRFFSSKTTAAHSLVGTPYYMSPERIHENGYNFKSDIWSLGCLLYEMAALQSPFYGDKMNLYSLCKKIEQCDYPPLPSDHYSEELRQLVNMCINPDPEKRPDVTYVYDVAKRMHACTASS

[19] = target: Serine/threonine-protein kinase Nek7 (Homo sapiens) (UniProt Q8TDX7); details: at 1 µM
[20] = target: T7, Serine/threonine-protein kinase Nek9 (Homo sapiens) (UniProt Q8TD19); details: at 0.1 µM;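 further: reported value is the mean percent inhibition of NEK9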
T7 sequence (whole entry): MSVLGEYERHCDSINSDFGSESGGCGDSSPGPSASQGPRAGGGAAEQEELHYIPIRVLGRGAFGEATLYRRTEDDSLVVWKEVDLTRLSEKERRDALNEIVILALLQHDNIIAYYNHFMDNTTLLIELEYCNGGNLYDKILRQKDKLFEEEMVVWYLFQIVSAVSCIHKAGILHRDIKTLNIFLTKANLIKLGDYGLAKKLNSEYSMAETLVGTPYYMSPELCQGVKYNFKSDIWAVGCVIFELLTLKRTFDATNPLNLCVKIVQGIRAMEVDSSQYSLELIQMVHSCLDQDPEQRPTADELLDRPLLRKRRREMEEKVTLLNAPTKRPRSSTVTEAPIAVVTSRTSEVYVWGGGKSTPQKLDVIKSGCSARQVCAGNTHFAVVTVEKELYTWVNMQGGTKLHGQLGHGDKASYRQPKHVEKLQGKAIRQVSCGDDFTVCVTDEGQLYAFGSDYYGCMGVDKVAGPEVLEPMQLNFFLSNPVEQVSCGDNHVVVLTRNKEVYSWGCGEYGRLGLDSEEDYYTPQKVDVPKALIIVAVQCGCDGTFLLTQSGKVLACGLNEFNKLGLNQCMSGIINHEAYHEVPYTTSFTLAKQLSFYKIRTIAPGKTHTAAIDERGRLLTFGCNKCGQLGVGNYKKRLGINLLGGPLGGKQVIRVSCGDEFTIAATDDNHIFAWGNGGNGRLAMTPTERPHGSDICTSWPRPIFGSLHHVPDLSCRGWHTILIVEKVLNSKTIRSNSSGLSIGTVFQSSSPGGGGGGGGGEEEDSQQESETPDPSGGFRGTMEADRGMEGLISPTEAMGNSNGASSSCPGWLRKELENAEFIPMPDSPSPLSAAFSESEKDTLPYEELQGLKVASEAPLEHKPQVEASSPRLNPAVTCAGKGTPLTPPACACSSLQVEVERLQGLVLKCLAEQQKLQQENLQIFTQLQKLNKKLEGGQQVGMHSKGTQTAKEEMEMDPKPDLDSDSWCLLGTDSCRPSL

Chain of Sphingosine kinase 1 (Homo sapiens) (Q9NYA1 whole entry): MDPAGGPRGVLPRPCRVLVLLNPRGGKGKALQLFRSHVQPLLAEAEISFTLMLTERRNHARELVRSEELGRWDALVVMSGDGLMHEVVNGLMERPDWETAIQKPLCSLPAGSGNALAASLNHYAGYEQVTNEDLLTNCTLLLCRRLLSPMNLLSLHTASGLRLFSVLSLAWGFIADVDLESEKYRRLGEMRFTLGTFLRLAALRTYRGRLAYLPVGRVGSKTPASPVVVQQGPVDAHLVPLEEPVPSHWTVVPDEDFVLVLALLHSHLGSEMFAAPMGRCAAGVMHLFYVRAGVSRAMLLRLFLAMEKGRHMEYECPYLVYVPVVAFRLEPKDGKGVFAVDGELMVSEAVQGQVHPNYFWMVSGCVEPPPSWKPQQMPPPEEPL

**Q.** With `c1cnn2ncc(-c3ccnc(Nc4ccc5c(c4)OCCO5)n3)c2c1` as the compound, how does the inhibition [1] read?
**A.** -1.74%

**Q.** And the inhibition [2]?
**A.** 2.07%

**Q.** And the inhibition [3]?
**A.** 0.2%

**Q.** And the inhibition [4]?
**A.** 13.2%

**Q.** And the inhibition [5]?
**A.** 47.5%

**Q.** And the inhibition [6]?
**A.** 14.7%

**Q.** And the inhibition [7]?
**A.** 60.5%

**Q.** And the inhibition [8]?
**A.** 8.92%

**Q.** What about the inhibition [9] of the same compound?
**A.** 30%

**Q.** What about the inhibition [10] of the same compound?
**A.** 6.75%

**Q.** What about the inhibition [11] of the same compound?
**A.** 20.5%

**Q.** What about the inhibition [12] of the same compound?
**A.** 4.85%

**Q.** What about the inhibition [13] of the same compound?
**A.** 20.4%

**Q.** And the inhibition [14]?
**A.** 4.88%

**Q.** What about the inhibition [15] of the same compound?
**A.** 15.4%

**Q.** And the inhibition [16]?
**A.** 3.89%

**Q.** And the inhibition [17]?
**A.** 4.5%

**Q.** And the inhibition [18]?
**A.** 3.53%

**Q.** What about the inhibition [19] of the same compound?
**A.** 6.49%

**Q.** And the inhibition [20]?
**A.** 16.2%
